These results are taken from PubChem BioAssay (Tox21).

Records with an inconclusive call do not appear. A number with no mark means an inactive call. The source made the active and inactive calls. Calls follow the shape of the dose curve; as a rule, active = well fitted cell-killing curve with a large enough effect in the repeat runs; inconclusive = weak or mixed curves; inactive = flat fitted curve, though single readings scatter.
% is scaled to controls: 0 for no effect and ±100 for the full control effect; potency is read from the fitted curve at half-maximal effect.

A short description of the assay: qHTS assay to identify small molecule antagonists of the TGF-beta/Smad signaling pathway - cell viability counter screen (AID 1346824). Also: nearly all actives have a fitted effect of over 50% in size. The note with it: SBE-bla HEK293T viability, CellTiter-Glo luminescence; series mostly up to 76.8 µM; viability change, negative = cytotoxic: at the top concentration. An excerpt: U.S. Tox21 Program National Center for Advancing Translational Sciences [NCATS] NIH Chemical Genomics Center [NCGC] U.S. Environmental Protection Agency [EPA] National Institutes of Environmental Health Sciences [NIEHS] National Toxicology Program [NTP] U.S. Food and Drug Administration [FDA] Tox21 Assay Overview: Transforming growth factor beta (TGF-beta) superfamily consists of a large number of structurally related dimeric proteins that act as hormones or local mediators in regulating a wide range of biological functions. This superfamily includes TGF-betas themselves, the bone morphogenetic proteins (BMPs) and the activins. These ligands induce oligomerization of serine/threonine receptor kinases and phosphorylate the cytoplasmic signaling molecules of Smad protein family. CellSensor SBE-bla HEK 293T cell line (Life Technologies, Carlsbad, CA), responsive to TGF-beta was used to screen Tox21 10K compound library for identification of agonists/antagonists of the Smad signaling pathway. This cell line contains a beta-lactamase reporter gene under control of the Smad binding element (SBE) stably integrated into HEK 293T cells. Also cytotoxicity of the compounds was tested in parallel by measuring the cell viability using CellTiter-Glo assay system in the same wells.
Tox21 Assay Protocol Summary: SBE-bla HEK 293T cells were dispensed at 4,000/well in 5 uL of assay medium into black wall/clear-bottom 1536-well plates using a Multidrop Combi (ThermoFisher Scientific, Waltham, MA) dispenser. After the assay plates were incubated at 37 C and 5% CO2 for an overnight, 23 nL of compounds dissolved in DMSO, positive controls or DMSO only was transferred to the assay plate by a Pintool station (Kalypsys, San Diego, CA). Compound transfer was followed by the addition of 1 uL of 0.25 ng/mL TGF-beta1 or assay buffer using two separate tips of Flying Reagent Dispenser (FRD, Aurora Discovery, San Diego, CA). The assay plates were incubated at 37 C and 5% CO2 for 5 hr. One uL of LiveBLAzer B/G FRET substrate (Life Technologies) was added using a Flying Reagent Dispenser (FRD, Aurora Discovery, San Diego, CA) and the plates were incubated at room temperature for 2 hr. Fluorescence intensity (405 nm excitation, 460 nm and 530 nm emissions) was measured using an Envision plate reader (PerkinElmer, Shelton, CT). For cytotoxicity read, 4 uL of CellTiter-Glo reagent (Promega Corporation, Madison, WI) was added to each well of the assay plates using FRD. After 30 min incubation at room temperature, the luminescence intensity was measured using ViewLux plate reader (PerkinElmer).
A general note: In qHTS, concentration-response curves come from the screen itself.
With `Nc1c(Cl)cc(Cl)cc1Cl`, the “viability change, negative = cytotoxic” value was -6.55%.
Still for that read-out and setting: under `CCCCCCCCS(=O)C(C)Cc1ccc2c(c1)OCO2` (stereo not given) stands 0.509%.
Consider `Clc1ccc2n[nH]nc2c1`, for which the “viability change, negative = cytotoxic” value was 19.8%.
For `Oc1cccc2cc3cccc(O)c3c(O)c12`, the “viability change, negative = cytotoxic” value is -3.05%.
`Oc1cc2ccccc2c2ccccc12`: the Potency was 11 µM (active).
For the compound `CCCCCCCCCCn1cc[n+](CCCCCCCCCC)c1C`, the Potency is 24.6 µM (active).
For the compound `CCCCCCCCCCCCCCCS(=O)(=O)Oc1ccccc1`, the “viability change, negative = cytotoxic” value is -0.15% [at 35.3 µM].
In the case of `NNc1nc(-c2ccc([N+](=O)[O-])cc2)cs1`, the “viability change, negative = cytotoxic” value was -20.1%.
Still for that read-out and setting: under `COCCCC/C(=N\OCCN)c1ccc(C(F)(F)F)cc1` stands -12.6% [at 35.3 µM].
Regarding `CCCCCCCCCOC(=O)c1ccc(O)cc1`, the “viability change, negative = cytotoxic” value was -24.6%.
For the compound `CCN(Cc1cccnc1)C(=O)c1cccc(Cl)c1[C@]1(C)C(=O)N(Cc2ccc(OC)cc2OC)c2ccc(Cl)cc21`, the “viability change, negative = cytotoxic” value is -2.33%.
The same measure, in the same setting: under `CCCCCCCCCCC=O` stands -1.85%.
As for `CC(NN)c1ccccc1` (stereo not given), the viability change, negative = cytotoxic was 2.36% [at 15.8 µM].
Turning to `Oc1ccc2cc(SSc3ccc4cc(O)ccc4c3)ccc2c1`, the Potency result is “inactive”.
Consider `C[n+]1cc2c3c(ccc2c2ccc4cc5c(cc4c21)OCO5)OCO3`, for which the Potency was 4.65 µM (active).
Turning to `CCN(CC)CCCC(C)Nc1c2ccc(Cl)cc2nc2ccc(OC)cc12` (stereo not given), the “viability change, negative = cytotoxic” value was 0.227% [at 35.3 µM].
Still for that read-out and setting: the value for `CCCCCCCC(=O)[O-].CCCCCCCC(=O)[O-].[Zn+2]` was -0.682% [at 35.3 µM].
Regarding `Cc1cc(N)c(S(=O)(=O)O)cc1Cl`, the “viability change, negative = cytotoxic” value is -6.71%.
Still for that read-out and setting: under `Cc1cccc(CN2CCN(C(c3ccccc3)c3ccc(Cl)cc3)CC2)c1` (stereo not given) stands -23.1% [at 35.3 µM].
As for `CCCC(=O)OC[C@@H](OC(=O)CCC)[C@@H](OC(=O)CCC)[C@H](Cn1c2nc(=O)[nH]c(=O)c-2nc2cc(C)c(C)cc21)OC(=O)CCC`, the “viability change, negative = cytotoxic” value is 10.1% [at 35.3 µM].
Take `CN(C)c1ccc(SC#N)cc1`: the “viability change, negative = cytotoxic” value was 2.05%.
In the case of `CCCCCCCC/C=C/CCCCCCCC1=NCCN1CCO`, the “viability change, negative = cytotoxic” value is -14.8%.
The same measure, in the same setting: under `CCOC(=O)O[C@]1(C(=O)OCCl)CC[C@H]2[C@@H]3CCC4=CC(=O)C=C[C@]4(C)[C@H]3[C@@H](O)C[C@@]21C` stands -8.16% [at 35.3 µM].
With `CCCCC(CC)COC(=O)c1ccccc1C(=O)O` (stereo not given), the “viability change, negative = cytotoxic” value is 3.81%.
As for `Cc1cc(C2CCCCC2)n(O)c(=O)c1`, the “viability change, negative = cytotoxic” value was 4.86% [at 35.3 µM].
As for `c1cc(C(c2ccc(OCC3CO3)cc2)c2ccc(OCC3CO3)cc2)ccc1OCC1CO1` (stereo not given), the “viability change, negative = cytotoxic” value is -19.2%.
The same measure, in the same setting: the value for `O=c1c(-c2ccccc2)c1-c1ccccc1` was -5.01% [at 35.3 µM]; that for `Oc1c(Cl)cc(Cl)c2cccnc12` was 0.609% [at 35.3 µM].
`Cc1cc(CCN2CCN(c3nsc4ccccc34)CC2)cc2c1NC(=O)CC2(C)C`: the Potency is 54.9 µM (active).
Take `COc1ccc(CN2CCN(C(c3ccc(F)cc3)c3ccc(F)cc3)CC2)c(OC)c1OC`: the Potency was 16.9 µM (active).
Consider `CCCCCCOC(=O)c1ccc(O)cc1`, for which the “viability change, negative = cytotoxic” value was -16.5%.
As for `NC(=O)N1C(=O)C(C(=O)c2cc(Cl)cs2)c2cc(F)c(Cl)cc21` (stereo not given), the “viability change, negative = cytotoxic” value was -6.87%.
As for `CCCCc1oc2ccc(NS(C)(=O)=O)cc2c1C(=O)c1ccc(OCCCN(CCCC)CCCC)cc1`, the Potency was 23.9 µM (active).
Consider `C/C=C(\C)C(=O)OCc1ccccc1`, for which the “viability change, negative = cytotoxic” value is -6.93%.
On to `ON=C1CCCC1`, for which the “viability change, negative = cytotoxic” value was 2.3%.
With `NNc1nc(-c2ccc(N)cc2)cs1`, the “viability change, negative = cytotoxic” value was 0.101%.
For `C[C@@H]1C[C@H]2[C@@H]3CCC4=CC(=O)C=C[C@]4(C)[C@@]3(Cl)[C@@H](O)C[C@]2(C)[C@@]1(OC(=O)c1ccco1)C(=O)CCl`, the “viability change, negative = cytotoxic” value was -13% [at 35.3 µM].
As for `O=C1c2ccccc2Cc2ccccc21`, the “viability change, negative = cytotoxic” value is -5.18%.
On to `CCc1oc2ccccc2c1C(=O)c1cc(Br)c(O)c(Br)c1`, for which the “viability change, negative = cytotoxic” value was 1.42% [at 35.3 µM].
Same read-out and setting: under `CC(C)(C)C(=O)OCOC(=O)[C@@H]1N2C(=O)[C@@H](NC(=O)[C@H](N)c3ccccc3)[C@H]2SC1(C)C` stands -0.889% [at 35.3 µM].
